Results as given in PubChem BioAssay AID1159580 (chemical genetic matrix, 2015).
The campaign covered roughly 5,500 compounds. About 2,000 (36%) were called active. Not shown: some 18% with an inconclusive outcome. Cut-off read from the data, not from the text of the source: active = normalized growth mostly below about 0.91 (no sharp cut-off); inconclusive = no clear call, values can overlap the other calls; inactive = mostly above about 0.92. The list shows a part of the results.

Assay: chemical genetic growth profiling, strain panel (AID 1159580);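 note: tested at 20 µM; growth read once vehicle control cultures reached saturation at 30 °C; 1 = growth at the plate median or of vehicle wells; lower values mean less growth of the strain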
Conditions: S. cerevisiae deletion strains, growth OD
[1] = locus YAL013W, strain DEP1, stronger effect = lower value
[2] = locus YDR150W, strain NUM1, stronger effect = lower value
[3] = locus YGR078C, strain PAC10, stronger effect = lower value
[4] = locus YHR030C, strain SLT2, stronger effect = lower value
[5] = locus YJR075W, strain HOC1, stronger effect = lower value
[6] = locus YMR263W, strain SAP30, stronger effect = lower value
[7] = locus YNL153C, strain GIM3, stronger effect = lower value
[8] = locus YNL322C, strain KRE1, stronger effect = lower value
[9] = locus YPL055C, strain LGE1, stronger effect = lower value
[10] = locus YPL241C, strain CIN2, stronger effect = lower value
[11] = locus YAL040C, strain CLN3, stronger effect = lower value
[12] = locus YCL061C, strain MRC1 (second series), stronger effect = lower value
[13] = locus YDR363W, strain ESC2, stronger effect = lower value
[14] = locus YER002W, strain NOP16, stronger effect = lower value
[15] = locus YNL175C, strain NOP13, stronger effect = lower value
[16] = locus YNL197C, strain WHI3, stronger effect = lower value
[17] = locus YNL224C, strain SQS1, stronger effect = lower value
[18] = locus YOR083W, strain WHI5 (second series), stronger effect = lower value

Measured: normalized growth

CCN(CC)C(=O)c1[nH]c(C)c(C)c1C
inactive: [1] 1.01 | locus YBR229C, strain ROT2, stronger effect = lower value 1 | locus YCL061C, strain MRC1, stronger effect = lower value 1.01 | locus YDL101C, strain DUN1, stronger effect = lower value 0.994 | [2] 1.01 | locus YEL061C, strain CIN8, stronger effect = lower value 0.985 | [3] 1.01 | locus YGR229C, strain SMI1, stronger effect = lower value 1.02 | [4] 1 | locus YHR087W, strain rtc3, stronger effect = lower value 0.998 | locus YJR043C, strain POL32, stronger effect = lower value 0.997 | [5] 1.01 | locus YLR039C, strain RIC1, stronger effect = lower value 1.02 | locus YLR058C, strain SHM2 (second series), stronger effect = lower value 1.01 | locus YLR085C, strain ARP6, stronger effect = lower value 1.03 | locus YLR262C, strain YPT6, stronger effect = lower value 0.995 | locus YML094W, strain GIM5, stronger effect = lower value 1.02 | locus YMR219W, strain ESC1, stronger effect = lower value 1.02 | [6] 1.01 | [7] 1 | locus YNL298W, strain CLA4 (second series), stronger effect = lower value 1.01 | [8] 0.985 | locus YNR030W, strain Alg12, stronger effect = lower value 1 | locus YOL006C, strain TOP1, stronger effect = lower value 1.04 | [9] 1.02 | [10] 0.994 | locus YPR135W, strain CTF4, stronger effect = lower value 1.06

COC(=O)[C@@H]1[C@H]2C[C@H]3c4[nH]c5ccccc5c4CCN3C[C@@H]2CC[C@@H]1O
inactive: [1] 0.98 | [11] 1.03 | [12] 0.99 | [2] 1.01 | [13] 0.981 | [14] 1 | [3] 0.987 | [5] 0.98 | [6] 0.987 | locus YMR307W, strain GAS1, stronger effect = lower value 1 | [15] 1 | [16] 0.984 | [17] 0.981 | [8] 0.952 | [18] 0.975 | [9] 0.983

O=C(O)Cc1cnc[nH]1
inactive: [1] 1.04 | [11] 1.04 | [12] 1.02 | [2] 1.04 | [13] 1.02 | [14] 1.01 | [4] 0.992 | locus YHR079C, strain IRE1, stronger effect = lower value 1.01 | locus YJL095W, strain BCK1, stronger effect = lower value 1 | locus YJR066W, strain TOR1, stronger effect = lower value 0.985 | locus YLR113W, strain HOG1, stronger effect = lower value 1 | [7] 1.03 | [15] 1 | locus YNL183C, strain NPR1, stronger effect = lower value 0.938 | [16] 1.01 | [17] 1 | [8] 1.02 | [18] 1.01 | locus YOR231W, strain MKK1, stronger effect = lower value 1 | [10] 1.01 | locus YPL256C, strain CLN2, stronger effect = lower value 1

C[C@]12CC[C@@H]3c4ccc(O)cc4CC[C@H]3[C@@H]1CC[C@@H]2O
inactive: [1] 1 | [11] 1.01 | [12] 1.01 | [2] 1.01 | [13] 1.01 | [14] 1.02 | [3] 0.999 | [5] 1.01 | [7] 0.948 | [15] 1.01 | [16] 1.03 | [17] 1.03 | [18] 0.899
